Assay outcomes from PubChem.
Efa HMGR inh: E. faecalis class II HMG-CoA reductase inhibition. inhibition, % at 10 µM. 190,000 tested, 0.41% active. purified E. faecalis HMGR, NADPH absorbance 340 nm kinetic. AID 1066;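 active means inhibition above a set limit, the median over all tested compounds plus 3 SD, cut at about 9.5% in these data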;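 further: enzyme runs in reverse so mevalonate oxidation gives rising NADPH absorbance; 0% = complete reaction with DMSO and 100% = background rate lacking mevalonate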
HSV replic up: increases HSV replication in cells; HSV replication augmentation in cells, fold increase; maximum fold increase; 220,000 tested, 0.005% active; in the data active means maximum fold increase above about 1.5; tested in PC3 cells
Ins promoter up: MIN6 insulin promoter up-regulation; 190,000 tested, 0.3% active; MIN6 insulin promoter-GFP reporter, high-content imaging; stronger effect = higher value; z-score at 5 µM; AID 1625;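 active means z-score above 3 at 5 µM with at least 500 cells counted in the well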
Insulin prom inh: TRM-6 insulin promoter activity inhibition; inhibition, % at 2 µM; AID 1273; TRM-6 cells (human fetal islet line), insulin promoter-eGFP reporter, imaging; reporter expression induced with tamoxifen; 130,000 tested, 0.9% active;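 active means inhibition above the mean plus 3 SD, with well images judged a real hit on visual review, cut at about 60% in these data, passing the limit was not always enough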
Numbers without * were called inactive; i = inactive; / = no result shown. Rows were chosen to be rich in hits. Some 1.1% of all compounds tested hit in one or more screens of this group.

SMILES | Efa HMGR inh | HSV replic up | Ins promoter up | Insulin prom inh
CC1CN=C(Nc2ccc(F)c(Cl)c2)S1 (configuration not stated) | / | i | -1.28 | /
Cc1c2cnn(CC(=O)N3CCC4(CC3)OCCO4)c(=O)c2c(C)n1Cc1ccccc1F | 12.4* | i | 1.2 | -83.9
O=[N+]([O-])[N-][n+]1cnn(Cc2ccccc2)c1 | -2.5 | i | -0.16 | 15.0
O=C(c1cc(F)ccc1F)C1CCCN(Cc2cccc(Cl)c2)C1 (configuration not stated) | -2.8 | i | -0.79 | /
C[N+]1(CC(COCc2ccccc2)OC(=O)Cc2ccccc2)CCOCC1 (configuration not stated) | -5.8 | i | 0.11 | 31.2
Cc1ccc(N2CCN(CCc3ccccc3)CC2)cc1 | -1.0 | i | 0.32 | -13.9
CC(=O)Nc1ccccc1OP1(=O)COc2ccccc2OC1 | -2.9 | i | -0.67 | 76.9*
NCCc1c[nH]c2ccccc12 | -10.9 | i | 0.53 | -4.5
Cc1ccc(-n2c(O)c(/C=N/c3ncc(Br)cc3Br)c(=O)[nH]c2=O)cc1 | 10.0* | i | 0.58 | 5.9
CN(CC#CCN1CCCC1)C(=O)c1cccc(Cl)c1 | / | i | / | /
O=C1CC(C(=O)N2CCC3(CC2)OCCO3)CN1CCc1ccccc1 (configuration not stated) | 1.6 | i | 0.09 | 80.0*
Nc1cc2nc3ccccc3nc2cc1N | / | i | 3.68* | /
Cn1c(O)c(C=NCCN2CCNCC2)c(=O)[nH]c1=O | / | i | 1.69 | /
COc1ccc(C(=O)C2CCCN(Cc3cnc(C)s3)C2)c(OC)c1 (configuration not stated) | 15.9* | i | -0.85 | /
COc1ccc(CC(=O)N2CCN(C)CC2)cc1 | 0.4 | i | 3.53* | -5.9
CCN1CCN(C(=O)Cc2ccccc2OC)CC1 | 14.2* | i | 1.13 | /
COc1ccc(CN2C(=O)NC(=O)/C(=C\c3cc(OC)c(OC)c(OC)c3)C2=O)cc1 | -3.7 | i | / | -17.6
COc1ccc(C)cc1NC1=NC(C)(C)CS1 | -1.8 | i | -1.34 | /
Cc1nn(Cc2c(Cl)cccc2Cl)c(Cl)c1C(=O)O | 5.7 | i | 0.16 | /
CC1=C(C(=O)N2CCC3(CC2)OCCO3)C2(CCC(C)CC2)OC1=O (configuration not stated) | -3.8 | i | 0.17 | 72.8*
COc1ccccc1CN1CCN(C(=O)COc2ccccc2)CC1 | -0.6 | i | -4.58 | -19.1
Nc1nonc1-n1nnc(C(=O)N/N=C/c2ccc(OCc3ccc(F)cc3)cc2)c1COc1ccccc1 | / | i | -0.03 | /
CC1CN(CCc2ccccc2)CC(C)O1 (configuration not stated) | 4.2 | i | 1.52 | 70.3*
CCCCc1ccc2[nH]cc(CCN)c2c1 | -5.0 | i | 3.13* | 10.3
C/C=C1\CN2[C@H]3C[C@@]45c6ccccc6N(C)[C@H]4[C@@H]2CC1C3[C@H]5O (some centres not stated) | / | i | / | /
SMILES | Efa HMGR inh | HSV replic up | Ins promoter up | Insulin prom inh
c1ccc2c(N3CCNCC3)nsc2c1 | -5.6 | i | 3.06* | /
CC(C)(C)c1ccc(O)c(CN2CCN(c3ccccc3)CC2)c1 | 1.2 | i | -0.47 | 82.3*
COc1ccc(CC(=O)N2CCN(C)CC2)cc1OC | -7.9 | i | 0.07 | 25.7
O=[N+]([O-])/C(Cl)=C1\NCCN1Cc1ccc(Cl)nc1 | 13.8* | i | 0.5 | /
O=C(c1cc(F)ccc1F)C1CCCN(CCCc2ccccc2)C1 (configuration not stated) | 9.6* | i | -0.54 | /
CC(Cc1ccccc1)NC(=O)Cc1ccc(N(C)C)cc1 (configuration not stated) | 10.7* | i | -0.32 | 43.3
c1ccc2oc(N3CCNCC3)nc2c1 | 4.3 | i | 1.56 | /
COc1ccc(CN2C(=O)NC(=O)/C(=C\c3ccco3)C2=O)cc1 | 11.6* | i | 1.31 | -11.1
O=C(Nc1ccc2ccccc2c1)N1C[C@H]2C[C@@H](C1)c1cccc(=O)n1C2 | / | i | -0.33 | /
